From PubChem
In the library only some 1.8% were active in any assay of this set; here they are far more common.
Mito fusion act: inhibitors of mitochondrial division or activators of mitochondrial fusion; S. cerevisiae fusion-defective mutant growth rescue, CellTiterGlo 48 h; Potency, µM (titrated, usually from 46.1 µM), without a hit: top-dose growth rescue (activation), hits mostly activators; 320,000 compounds, 0.23% hits; AID 485298; also: potency is read from the fitted curve at half-maximal effect; % of control where 0% means no effect; nearly all actives have a fitted effect of over 45% in size
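Temperature-sensitive fusion-defective S. cerevisiae (e.g. fzo1-1, mgm1-5) were grown with compound in YPEG medium (3% ethanol, 3% glycerol) for 48 hours at 37C. Growth rescue was measured as viability by CellTiterGlo luminescence after 10 minutes at ambient.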
MBNL1 CUG block: MBNL1-poly(CUG) RNA binding inhibition; TR-FRET MBNL1-His/biotin-(CUG)12 binding, 665/545 ratio; AID 2675; Q9NR56; Potency, µM (titrated, usually from 57.5 µM), for the others: at the highest dose activity change, negative = inhibition, actives largely listed as inhibitors; 280,000 compounds, 0.036% hits; active = well fitted inhibition curve with a large enough effect in the signal ratio, with a control signal flat, not every such curve was filed as active; inconclusive = small, poorly fitted or top-dose-only effect, or effect the other way, or a change in a side signal; inactive = no such curve, though single readings can be large or run the other way; the % refers to the signal ratio; also: potency is read from the fitted curve at half-maximal effect; % is scaled to controls: 0 for no effect and ±100 for the full control effect
Target sequence (Q9NR56 whole entry, looked up): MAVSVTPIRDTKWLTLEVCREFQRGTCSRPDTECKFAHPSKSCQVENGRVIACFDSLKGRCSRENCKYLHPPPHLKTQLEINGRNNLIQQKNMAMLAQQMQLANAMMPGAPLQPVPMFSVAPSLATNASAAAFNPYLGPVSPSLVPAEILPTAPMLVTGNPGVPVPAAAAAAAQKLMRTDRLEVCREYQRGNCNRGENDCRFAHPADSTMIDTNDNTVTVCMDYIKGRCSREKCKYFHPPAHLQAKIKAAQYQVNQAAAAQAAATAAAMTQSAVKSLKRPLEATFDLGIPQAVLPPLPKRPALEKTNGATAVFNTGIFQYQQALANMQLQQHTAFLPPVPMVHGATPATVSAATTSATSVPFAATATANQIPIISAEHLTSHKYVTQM
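Inhibition of protein-RNA binding appears as loss of TR-FRET between terbium anti-His antibody on MBNL1-His and streptavidin-XL665 on biotin-(CUG)12. Activity is normalized to buffer-only and uninhibited-complex controls.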
AT treatment: potential ataxia-telangiectasia treatment; F2112 A-T fibroblasts, KAP-1 phosphorylation AlphaLISA; neocarzinostatin DNA damage 30 min before lysis; Potency, µM (doses to about 57.5 µM), for the others: at the top dose activation, usual class: activators; 320,000 compounds, 0.19% hits; also: potency is read from the fitted curve at half-maximal effect; % of control where 0% means no effect; nearly all actives have a fitted effect of over 45% in size
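hTERT-immortalized A-T patient fibroblasts (F2112), 500 cells/well in OPTI-MEM, 1% FBS, got compounds for 60 min, then NCS for 30 min at 37C. Lysates were then assayed for phospho-KAP-1 by AlphaLISA (anti-pKAP1 donor, anti-KAP1 acceptor beads), 6 hr at 25C.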
ClpP mod: qHTS Assay for Activators of ClpP; Potency, µM (series often up to 57.5 µM), inactives show at the top dose activity change, negative = active; 340,000 compounds, 1.9% hits; ATP-dependent Clp protease proteolytic subunit (Bacillus subtilis (strain 168)), P80244; purified B. subtilis ClpP, FRET peptide cleavage, 20 min; AID 651965, 2013; active = well fitted falling curve with a large enough effect; inconclusive = small, poorly fitted or top-dose-only effect; inactive = no such curve, though single readings can be large or run the other way; also: potency is read from the fitted curve at half-maximal effect; the source files actives as falling curves though it sought activators and does not explain the sign; nearly all actives have a fitted effect of over 65% in size
Target sequence (P80244 whole entry, looked up): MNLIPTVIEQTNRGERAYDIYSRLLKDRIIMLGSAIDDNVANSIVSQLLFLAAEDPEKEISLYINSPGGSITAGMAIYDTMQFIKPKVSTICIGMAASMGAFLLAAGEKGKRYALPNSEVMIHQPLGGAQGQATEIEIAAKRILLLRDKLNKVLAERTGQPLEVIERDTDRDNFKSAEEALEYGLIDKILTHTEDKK
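Buffer: 100 mM Tris/HCl pH8, 100 mM KCl, 0.05% low protease BSA, 2.5% glycerol, 0.01% Tween-20. ClpP 10 microg/mL final; 20 min RT; delta FRET normalized to ADEP and DMSO controls.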
TCR activator: T cell receptor activation | primary human leukocytes, anti-CD3, IL-2 HTRF, 48 h | Potency, µM (highest dose often 9.22 µM), without a hit: at the top dose activation of IL-2 secretion, hits mostly activators | 330,000 tested, under 10 active; also: % of control where 0% means no effect
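Activity was scored as IL-2 release from primary human leukocytes given only a TCR signal (a-CD3 beads) plus compound for 48 hr. Detection used a two-antibody HTRF format read at 665nm.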
Glioma ERSR ind: ER stress response induction in glioma; U87-MG GRP78 promoter luciferase reporter, 16 h; Potency, µM, without a hit: at the highest dose activation, usual class: activators; 420,000 compounds, 0.02% hits; AID 602332; also: potency is read from the fitted curve at half-maximal effect; series mostly up to about 76 µM; % of control where 0% means no effect; nearly all actives have a fitted effect of over 35% in size
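ERSR induction read as luciferase luminescence (Bright-Glo, 10 min at room temperature) in stably transfected human U87-MG glioma cells exposed to compounds for 16 h, using GRP78 as sensor.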
MBNL1 TRFRET: MBNL1-poly(CUG) RNA binding inhibition confirmed. 140 compounds, 50% hits. shares compounds with MBNL1 CUG block. Potency, µM (series often up to 57.6 µM), without a hit: at the top dose activity change, negative = inhibition, actives largely listed as inhibitors. TR-FRET MBNL1-His / biotin-(CUG)12 binding, 60 min
MBNL1-CUG Alpha: confirmation of MBNL1-(CUG)12 RNA binding inhibitors, orthogonal format; AlphaScreen MBNL1-His / biotin-(CUG)12 binding; Potency, µM (doses to about 57.7 µM), for the others: top-dose activity, negative = inhibition, usual class: inhibitors; shares compounds with MBNL1 CUG block; AID 493205; 140 compounds, 30% hits
Menin-MLL HTRF: MBNL1-CUG RNA binding inhibitor counterscreen activity. Potency, µM (series often up to 57.6 µM), inactives show top-dose activity, negative = inhibition, most hits filed as inhibitors. 120 compounds, 20% hits. shares compounds with MBNL1 CUG block. His-Menin/biotin-MLL peptide TR-FRET counterscreen
Active calls of the source: *; u = inconclusive; x = no result given; [ ] = another dose, or the depositor's remark. Unless noted, calls follow the shape of the dose curve; as a rule, active = well fitted curve in the direction sought with a large enough effect; inconclusive = small, poorly fitted or top-dose-only effect, or another doubt; inactive = no such curve, though single readings can be large; an effect the other way counts as inactive or inconclusive.

SMILES	Mito fusion act	MBNL1 CUG block	AT treatment	ClpP mod	TCR activator	Glioma ERSR ind	others
NC(=NCc1ccc2c(c1)OCO2)NC(=O)c1ccccc1	-2%	x	6%	x	-3%	-2%	MBNL1 TRFRET=13µM*;MBNL1-CUG Alpha=13µM*;Menin-MLL HTRF=4%
COc1ccc(S(=O)(=O)NCc2nc(N3CCCC3)c3cccc(C)c3n2)cc1OC	x	x	x	x	x	-1%
COc1ccc(CC(=O)Oc2ccc(C)cc2Br)cc1OC	-4%	16µM*	4%	-3%	3%	1%	MBNL1 TRFRET=u;MBNL1-CUG Alpha=5.2µM*;Menin-MLL HTRF=16µM*
CCOc1ccc2[nH]c(=O)c(C(c3nnnn3Cc3ccco3)N3CCN(C)CC3)cc2c1 (stereo unspecified)	-27%	u	12%	x	-2%	-6%	MBNL1 TRFRET=-6%;MBNL1-CUG Alpha=-10%;Menin-MLL HTRF=4%
C=CCn1c(=NC(=O)c2ccc(S(=O)(=O)N3CCc4ccccc4C3)cc2)sc2cc(S(N)(=O)=O)ccc21	-6%	u	-1%	-2%	-6%[46.1 µM]	-8%
COc1ccc2cc(C#N)c(SCC(=O)NNC(=O)Cc3ccccc3)nc2c1	2%	109%	-6%	u	5%	-8%
NCCCC(N)CC(=O)NCC1NC(=O)C(CO)NC(=O)C(N)CNC(=O)C(C2CCN=C(N)N2)NC(=O)/C(=C/NC(N)=O)NC1=O (stereo unspecified)	x	x	x	x	x	-5%	MBNL1 TRFRET=-1%;MBNL1-CUG Alpha=-7%
Cc1ccc(S(=O)(=O)N(C)C)cc1NC(=S)NNC(=O)C1CC1	2%	-4%	x	-1%	-1%[46.1 µM]	-3%
Cc1ccc(C)c(N2CCN(C(=O)Cn3ncc4ccsc4c3=O)CC2)c1	x	x	x	-1%	x	-4%
Cc1oc2nc(SCCCC(=O)NCCO)nc(N)c2c1C	-2%	20µM*	0%	-1%	-1%	0%	MBNL1 TRFRET=u;MBNL1-CUG Alpha=u;Menin-MLL HTRF=-3%
CCOC(=O)c1sc(NC(=O)Nc2cccc(Cl)c2)cc1C	5%	-10%	-2%	32µM*	-13%[46.1 µM]	4%
Cc1ccc(C(=O)NCCN2C3=NC[C@H](C(C)C)N3C[C@H]2Cc2ccc(O)cc2)cc1Br	-1%	40µM*	-16%	-1%	0%	-2%	MBNL1 TRFRET=41µM*;MBNL1-CUG Alpha=u;Menin-MLL HTRF=-26%
Cc1cc2c(c(=O)n1CCN(C)C)C(c1ccccc1Br)C(C#N)=C(N)O2 (stereo unspecified)	2%	10µM*	16%	0%	1%	1%	MBNL1 TRFRET=13µM*;MBNL1-CUG Alpha=-7%;Menin-MLL HTRF=26µM*
COc1ccc2nc(/N=C(\N)NC(=O)N3c4ccccc4Sc4ccccc43)nc(C)c2c1	-2%	-8%	2%	u	7%[46.1 µM]	-1%
CC(C)C[C@H](NC(=O)c1[nH]cnc1C(=O)Nc1ccccc1)C(=O)OC(C)(C)C	-12%	-4%	32µM*	2%	-1%	-13%
O=c1[nH]c(Nc2ccc(F)cc2)cc2ccccc12	-6%	x	6%	u	8%	-3%	MBNL1 TRFRET=33µM*;MBNL1-CUG Alpha=13µM*;Menin-MLL HTRF=2%
Cc1ncc2c(c1CNS(=O)(=O)N(C)C)CCN(C(=O)/C=C/c1ccccc1)C2	x	x	x	x	x	-6%
CC(=O)N1c2c(cc(Br)cc2S(=O)(=O)NCc2ccc3c(c2)OCO3)CC1C (stereo unspecified)	2%	11%	-3%	-1%	x	-4%
Cc1cnc2ccccc2c1/C=C/c1ccc(N)cc1	x	x	x	1%	x	-2%
Cc1ccc(SCc2nc(N)nc(Nc3ccccc3C)n2)c(C)c1	19%	-10%	10%	1%	-2%[46.1 µM]	2%
c1coc(CN2CNc3nc4ccccc4n3C2)c1	-5%	-6%	10µM*	0%	-1%	-1%
Cc1ccccc1C(=O)Nc1cccc(NC(=O)c2ccc(C(C)(C)C)cc2)c1	x	x	x	-29%	x	-2%
CN(C)C(CNC(=O)c1cccs1)c1ccco1 (stereo unspecified)	6%	x	10%	-2%	3%	1%
Cn1cc(C(=O)N2CCN(C(=O)c3ccco3)CC2)c2c3ccccc3n(C)c2c1=O	-3%	-1%	-2%	14µM*	x	-5%
CCn1c(=O)n(-c2ccc(C)c(F)c2)c(=O)c2sc3ccccc3c21	x	x	x	4%	x	-2%
SMILES	Mito fusion act	MBNL1 CUG block	AT treatment	ClpP mod	TCR activator	Glioma ERSR ind	others
Cn1c2ccccc2c2c(C(=O)N3CCN(c4ccc(F)cc4)CC3)cn(C3CCCCC3)c(=O)c21	x	x	x	u	x	-1%
COc1cc(OC)c2c(c1C(CCN1CCCC1)c1ccc(N(C)C)cc1)OC(=O)CC2c1ccc(N(C)C)cc1 (stereo unspecified)	x	x	x	x	x	0%
CC(C)N1CCC2(CC1)C(C#N)=C(N)NC(S)=C2C#N	-2%	u	-5%	x	8%[46.1 µM]	x	MBNL1 TRFRET=21µM*;MBNL1-CUG Alpha=-12%;Menin-MLL HTRF=18µM*
COc1ccccc1/C=C/c1nc(C#N)c(NC2CCCCC2)o1	x	x	x	2.8µM*	x	0%
N#CC1=C(N)Oc2n[nH]c(-c3cccs3)c2C1c1ccoc1 (stereo unspecified)	1%	4%	1%	28µM*	-11%	-5%
CCCCc1cc(=O)oc2c(C)c(OCC(=O)N3CCC(C(=O)O)(c4ccccc4)CC3)ccc12	-5%	-14%	3%	4%	4%	4%
O=C(OC[C@H]1O[C@@H](OC(=O)c2cc(O)c(O)c(OC(=O)c3cc(O)c(O)c(O)c3)c2)[C@H](OC(=O)c2cc(O)c(O)c(OC(=O)c3cc(O)c(O)c(O)c3)c2)[C@@H](OC(=O)c2cc(O)c(O)c(OC(=O)c3cc(O)c(O)c(O)c3)c2)[C@@H]1OC(=O)c1cc(O)c(O)c(OC(=O)c2cc(O)c(O)c(O)c2)c1)c1cc(O)c(O)c(OC(=O)c2cc(O)c(O)c(O)c2)c1	12%	x	-20%	-7%	x	x	Menin-MLL HTRF=37µM*
CC(C)OC(=O)CSc1nnc(-c2cnccn2)n1C	-2%	40µM*	x	-2%	1%[46.1 µM]	0%	MBNL1 TRFRET=u;MBNL1-CUG Alpha=-10%;Menin-MLL HTRF=0%
O=C1c2ccccc2C(=O)C12OC2c1cccc2ccccc12 (stereo unspecified)	1%	25µM*	16%	x	-1%[46.1 µM]	-7%	MBNL1 TRFRET=-22%;MBNL1-CUG Alpha=u;Menin-MLL HTRF=7%
CN(CCO)C(=O)c1cn(C2CCN(Cc3cccc(C(F)(F)F)c3)CC2)nn1	x	x	x	x	x	-4%
O=C(Cn1cnc2c(nnn2Cc2ccc(F)cc2)c1=O)N1CCN(c2ccccc2)CC1	1%	-9%	6%	25µM*	-1%	-6%
COc1ccc2[nH]c(C)cc(=O)c2c1	1%	-4%	9%	25µM*	7%[46.1 µM]	-3%
C/C(CCc1ccc2c(c1)OCO2)=N\NC(=O)c1ccccc1	0%	10%	13%	x	2%[46.1 µM]	8%
